Screening results: PubChem, National Center for Advancing Translational Sciences (NCATS)
Hits are enriched below; roughly 0.49% of the tested compounds scored in any of these assays.
Epigenetic reg = Quantitative High-Throughput Screen for Regulators of Epigenetic Control | 280,000 compounds, 0.2% hits | Potency, µM (top dose mostly 53.9 µM), usual class: activators | murine LDR cells, GFP reporter derepression, 30 h; also: nearly all actives have a fitted effect of over 60% in size
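In this reporter-derepression format, murine cells bearing a silenced integrated CMV-GFP locus incubate with test compound (30 h, 37 C), then are washed and imaged; fluorescent objects of 20–120 um count as induced cells.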
LDHA inh = qHTS assay for inhibitors of human lactate dehydrogenase; L-lactate dehydrogenase A chain (Homo sapiens), P00338; purified LDHA, NADH/diaphorase-resazurin fluorescence; stronger effect = lower value; activity change, % (values are at about 110 or 230 µM); 480,000 compounds, 0.15% hits; AID 1347041, 2019; in the data active = activity change below about -30%; inconclusive = mostly about -25% to -30%
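LDH5 2 nM; NADH 0.06 mM, pyruvate 0.2 mM; 200 mM Tris pH 7.4, EDTA, Tween-20; 5 min RT. Detection: diaphorase 0.133 mg/mL + resazurin 37 µM, fluorescence ex540/em590 at 0 and 20 min; normalized to enzyme-free and DMSO wells.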
Vif-APOBEC3G blk = qHTS for Inhibitors of Vif-A3G Interactions: qHTS; 410,000 compounds, 0.076% hits; HeLa A3G-eYFP + Vif (tagged APOBEC3G with the HIV-1 protein that degrades it), YFP fluorescence, overnight; Potency, µM (titrated, usually from 46.1 µM), hits mostly inhibitors; AID 602310, 2012; DNA dC->dU-editing enzyme APOBEC-3G (Homo sapiens), Q9HC16; also: nearly all actives have a fitted effect of over 60% in size
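Read-out is eYFP fluorescence (Ex 488/Em 500-530) from Vif-expressing HeLa A3G-eYFP cells; more signal means A3G escaped Vif-mediated degradation. Cells plated overnight, compound pinned in, incubated overnight at 37 deg C.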
Apoferritin bind = qHTS Assay for Identification of Novel General Anesthetics; Potency, µM (titrated, usually from 77.5 µM), actives largely listed as inhibitors; Ferritin light chain (Equus caballus), P02791; apoferritin/1-aminoanthracene competitive binding, fluorescence; 350,000 compounds, 0.074% hits; also: nearly all actives have a fitted effect of over 20% in size
Target sequence (P02791 2-175 limits assumed): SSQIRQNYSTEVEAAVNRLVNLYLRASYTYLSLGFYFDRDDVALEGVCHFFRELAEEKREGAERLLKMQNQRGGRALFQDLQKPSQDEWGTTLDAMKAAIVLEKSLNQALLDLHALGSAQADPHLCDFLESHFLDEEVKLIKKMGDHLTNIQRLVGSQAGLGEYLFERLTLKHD
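In PBS, apoferritin at 10 uM is loaded with 1-AMA from a 50% saturated solution. After 10 min of compound exposure at ambient temperature, reduced 535 nm fluorescence indicates probe displacement.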
Vif-A3F inh = qHTS for Inhibitors of Vif-A3F Interactions: qHTS. HeLa A3F-eYFP + Vif (tagged APOBEC3F with the HIV-1 protein that degrades it), YFP fluorescence increase. Potency, µM (titrated, usually from 46.1 µM). 390,000 compounds, 0.2% hits; also: nearly all actives have a fitted effect of over 65% in size
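HeLa cells stably expressing Vif plus C-terminally eYFP-tagged A3F were seeded, incubated overnight at 37 deg C, dosed with compound, incubated overnight again at 37 deg C. Yellow fluorescence (Ex 488/Em 500-530) reported blocked Vif-mediated A3F-eYFP degradation.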
Hits are given with their value; n = inactive; u = inconclusive; x = no result given; ! = not active in a repeat. Unless noted, calls follow the shape of the dose curve; as a rule, active = well fitted curve in the direction sought with a large enough effect; inconclusive = small, poorly fitted or top-dose-only effect, or another doubt; inactive = no such curve, though single readings can be large; an effect the other way counts as inactive or inconclusive.

SMILES	Epigenetic reg	LDHA inh	Vif-APOBEC3G blk	Apoferritin bind	Vif-A3F inh
Cc1ccc2ccc3cc(C(=O)Nc4ccc(C)c(F)c4)nc3c2[nH]1	n	n	13µM	n	u
CN(CC(=O)NC(C)(C)C)C(=O)c1ccc2ccccc2n1	x	-32.5	x	x	x
Cn1c(SCC(=O)NC(C)(C)C)nnc1-c1cc2c(s1)CCC(C(C)(C)C)C2 (configuration not stated)	x	n	x	x	x
CCOC(=O)/C(C#N)=C(C)/C=C1\Sc2ccccc2N1CC	u	n	n	n	u
Cc1ccc(C(=O)C(C)OC(=O)CCS(=O)(=O)c2ccc(C)cc2)cc1 (configuration not stated)	x	n	n	x	n
CC1CCCC(C)N1C(=O)COc1cccc(Oc2ccccc2)c1 (configuration not stated)	x	n	n	x	n
COc1cc2c3nnc(-c4ccccc4)c-3cn(Cc3ccc(F)cc3)c2cc1OC	u	n	u	n	u
O=C(Oc1c(CN2CCOCC2)cc(Cl)c2cccnc12)c1ccccc1Br	u	n	n	n	u
COc1ccc(C(=O)N/N=C/c2cc(Br)ccc2O)cc1OC	n	n	n	n	11µM
OCCCn1c(C2CCCN2c2nc(-c3ccc(Cl)cc3)cs2)nc2cc(Cl)c(N3CCCCC3)cc21 (configuration not stated)	x	n	n	x	u
O=C(c1cc(=O)c2ccccc2o1)N(Cc1cccs1)C1CCS(=O)(=O)C1 (configuration not stated)	x	n	x	x	x
Cc1nc(C)c(-c2ccc(SCC(=O)Nc3ccc(F)cc3F)nn2)s1	x	n	n	n	n
Cc1nn(C)cc1/C=N/NC(=S)Nc1ccccc1	3.98µM	n	n	n	n
Cc1nc(SCC(=O)c2ccc(F)c(F)c2)[nH]c(=O)c1Oc1ccc(Cl)cc1	n	n	n	n	n
COCCNC(=S)N/N=C(\C)c1ccc(OC)cc1	n	n	n	n	n
CCN(CC)c1ccc2cc(-c3nc(-c4ccccc4)no3)c(=O)oc2c1	14µM	n	n	n	u
COCCNC(=S)N/N=C(\C)c1ccc2cc(OC)ccc2c1	7.9µM	n	n	n	n
CN(C)CCOc1ccc2c(c1)C(=O)C(=Cc1ncc([N+](=O)[O-])n1C)C2	x	n	11µM	x	u
COc1ccc2nc(SCC(=O)Nc3ccc4sc(C)nc4c3)c(C#N)cc2c1	3.5µM	n	n	n	22µM
N#C/C(=C\Nc1ccc2c(c1)OCCO2)c1nc(-c2ccccc2)cs1	n	n	n	n	n
CCN1/C(=C\C=C(C(C)=O)C(C)=O)Sc2ccccc21	n	n	22.4µM	u	22.4µM
CCOC(=O)C1CCN(Cc2ccc(O)c3ncccc23)CC1	5.6µM	n	n	n	n
N#Cc1ccccc1S(=O)(=O)N1CCN(CC(O)CN2CCOCC2)CC1 (configuration not stated)	x	-45	n	x	n
Cc1ccc(/C=C2/NC(=O)N(Cc3ccccc3)C2=O)s1	25µM	n	u	u	22µM
Cc1ccc(Oc2ccc(NC(=O)Cn3ccsc3=N)cc2)cc1	n	n	n	13µM	n
SMILES	Epigenetic reg	LDHA inh	Vif-APOBEC3G blk	Apoferritin bind	Vif-A3F inh
O=C(O)c1cc(O)ccc1O	x	n	n	x	n
CCN(c1ccccc1)S(=O)(=O)c1nnc(NC(=O)C2CCCCC2)s1	n	n	n	u	n
O=C(O)c1cnc(-c2ccccc2)nc1Sc1ccccc1Cl	n	-31	n	n	n
COC(=O)Cc1cc(=O)n(-c2nc3ccccc3[nH]2)[nH]1	n	-40	n	n	n
Cc1ccc(NC(=O)CSc2nnc(C)c(=O)n2N)cc1	n	n	n	n	n
CC(=O)N1CCc2c(sc(NC(=O)Cc3ccc(F)cc3)c2C#N)C1	x	n	n	n	n
CCOC(=O)c1ccc(/C=C2/C=C(c3ccccc3)N(c3ccc(Cl)c(C(=O)O)c3)C2=O)cc1	n	n	u	n	12.6µM
Cn1c(CC(=O)Nc2cccc(C(F)(F)F)c2)nnc1SCC(=O)c1ccc(C#N)cc1	x	-32	x	x	x
COc1ccccc1-n1[nH]c(C)c(Cc2ccc(Cl)cc2)c1=O	x	n	x	x	x
O=[N+]([O-])c1ccc(Oc2cccc3cccnc23)c([N+](=O)[O-])c1	12.6µM	n	10µM	u	u
CC(NCC(=O)Nc1ccccc1C(=O)NC1CC1)c1ccc(Cl)cc1 (configuration not stated)	x	n	n	x	n
